This is a sample that favours compounds with a hit; in the whole collection about 3.5% have one here.
FBW7 act – activators of human E3 ligase FBW7. Q969H0. AlphaScreen FBW7–phospho-cyclin E peptide binding, activator screen. normalized activity (activation), % at 26.1 µM. 650,000 tested, 0.13% active; in the data active = normalized activity above about 1.9%;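 note: purified mutant Fbw7 with reduced substrate affinity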
GPR151 activ – activates the human receptor GPR151; Q8TDV0; PathHunter beta-arrestin GPR151 cells, luminescence; activation, % at 11.2 µM; 650,000 tested, 1% active; AID 1508602; in the data active = activation above about 4.9%;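 note: 0% = median of compound wells and 100% = cells with positive control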
Target sequence (Q8TDV0 whole entry, looked up): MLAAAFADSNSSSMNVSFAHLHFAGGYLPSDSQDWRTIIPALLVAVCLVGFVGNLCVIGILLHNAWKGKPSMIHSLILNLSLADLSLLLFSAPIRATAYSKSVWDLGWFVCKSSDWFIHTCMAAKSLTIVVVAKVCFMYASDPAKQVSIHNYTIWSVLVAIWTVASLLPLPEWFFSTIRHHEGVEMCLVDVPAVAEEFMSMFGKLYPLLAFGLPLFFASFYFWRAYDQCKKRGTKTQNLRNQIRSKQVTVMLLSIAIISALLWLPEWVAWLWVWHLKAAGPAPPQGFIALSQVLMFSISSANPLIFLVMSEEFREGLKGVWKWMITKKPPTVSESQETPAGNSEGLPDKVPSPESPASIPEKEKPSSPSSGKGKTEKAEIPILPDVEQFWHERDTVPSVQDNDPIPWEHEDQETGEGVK
MITF inh – blocks human microphthalmia-associated transcription factor. O75030. AlphaScreen MITF homodimerization, bead proximity signal. inhibition, % at 2.6 µM. 650,000 tested, 0.91% active. AID 1259374; in the data active = inhibition above about 50%;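 note: 0% = vehicle wells with protein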
TEAD-YAP inh – TEAD-YAP interaction inhibition | HEK-TIYL cells, TEAD-Gal4/YAP UAS-luciferase luminescence | 640,000 tested, 1.4% active | inhibition, % at 9.12 µM | AID 1259422; in the data active = inhibition above about 32%;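 note: 0% = median of test compound wells and 100% = reference inhibitor wells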
MITF inh conf – confirmation of human MITF inhibitors | shares compounds with MITF inh | AlphaScreen MITF homodimerization, biotin/His-MITF beads | inhibition, % at 2.6 µM | 4,700 tested, 16% active | AID 1259372;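 active = inhibition above a cutoff derived from the DMSO control wells, cut at about 28% in these data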;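 note: 0% = MITF dimer wells with DMSO only; inhibitors lower the bead chemiluminescence by keeping MITF from dimerizing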
AlphaScreen DR – optically interferes with AlphaScreen signal in dose response; shares compounds with MITF inh; AlphaScreen optical interference counterscreen, cell-free; IC50, µM; 480 tested, 6% active; AID 1259373; call rule not given here
AlphaScreen intf2 – AlphaScreen optical interference, counter-screen | inhibition, % at 2.6 µM | shares compounds with MITF inh | 4,700 tested, 7.6% active | AID 1259376 | LysRS AlphaScreen counterscreen, signal interference, triplicate;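 active = inhibition above a cutoff derived from the DMSO control wells, cut at about 30% in these data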
Active calls of the source: *; · = no result shown; ! = not active in a repeat.

SMILES	FBW7 act	GPR151 activ	MITF inh	TEAD-YAP inh	MITF inh conf	AlphaScreen intf2	others
CC(=O)N/C(=C\c1ccccc1)C(=O)NC(=S)N1CCCCCC1	0	0	19	0	·	·
COCc1nnn(-c2nonc2N)c1C(=O)NNC(=O)C1CC1	0	0	-4	3	·	·
COc1ccc(S(=O)(=O)N2CCC(N3CCC(C)CC3)CC2)cc1	0	-1	55*	2	34*	0	AlphaScreen DR=>6.5
COc1ccc(C(=O)NNc2cc(=O)n(C)c(=O)n2C)cc1	0	1	0	1	·	·
Cc1ccc(NCc2ccccn2)c(Br)c1	1	-1	59*	-58	10	16
N=C1c2ccccc2CN1NC(=O)c1ccc([N+](=O)[O-])cc1	0	3	14	-12	·	·
COc1cc(CN2CCN(C3CCCCC3C)CC2)cc(OC)c1OC (stereo not given)	0	1	74*	6	10	9
COc1ccc(-n2ccc(-c3sc(NCc4cnn(C)c4C)nc3C)n2)cc1	1	0	23	-4	·	·
C=CCOc1ccc(/C=C2\SC(NC(C)=O)=NC2=O)cc1OCC	0	1	6	9	·	·
O=c1[nH]cc(N=Cc2ccc([N+](=O)[O-])o2)c(=O)[nH]1	-1	-1	85*	-7	64*	-20	AlphaScreen DR=>6.5
COc1cccc(C(=O)N2CCN(Cc3ccccc3C(F)(F)F)CC2)c1	0	1	71*	-9	12	11
O=C(CNCc1ccccc1F)Nc1ccccc1N1CCOCC1	0	-1	74*	-12	12	21
COc1cc(OC)cc(C(=O)O/N=C(\N)c2ccc(OC)c(OC)c2)c1	0	0	11	7	·	·
COc1ccc(CN2CCCC(O)C2)cc1Br (stereo not given)	1	1	18	0	·	·
Cc1cccc(C)c1-n1c(=S)sc2c(=O)n(C3CCCCC3)c(SCC#N)nc21	0	0	-3	-15	·	·
NC1(C(Cl)(Cl)Cl)Oc2ccccc2O1	-1	0	84*	-7	114*	25	AlphaScreen DR=>6.5
O=C(COc1ccccc1)NC(=S)Nc1nc(-c2cccc([N+](=O)[O-])c2)cs1	0	2	3	0	·	·
O=[N+]([O-])c1ccccc1CN1CCN(CC2CC=CCC2)CC1 (stereo not given)	0	0	66*	-13	-5	3
COc1cc(CN2CCN(Cc3ccccc3Br)CC2)cc2c1OCO2	0	-1	73*	1	8	14
N=C1/C(=C\c2ccc(SCc3ccco3)o2)C(=O)N=C2SC(N3CCCC3)=NN12	0	-1	18	1	·	·
CCOc1ccc(-n2nc(C(=O)N3CCCCC3)c3ccccc3c2=O)cc1	1	0	13	-1	·	·
CC1=NN(c2ccccc2)C(=O)C1C(c1ccccc1[N+](=O)[O-])C(C#N)C#N (stereo not given)	0	1	52*	16	6	12
COc1ccc(C(=O)N2CCN(Cc3c[nH]c4ccccc34)CC2)cc1	0	0	76*	16	-12	-6
CCCNc1nc(Nc2ccncc2)nc2c1ncn2C1CCCCC1	0	-1	0	-1	·	·
COc1ccc(CN2CCN(Cc3ccccn3)CC2)cc1Br	0	0	68*	3	6	18
SMILES	FBW7 act	GPR151 activ	MITF inh	TEAD-YAP inh	MITF inh conf	AlphaScreen intf2	others
CC(C)C(C)NC(=O)CSc1nnc(NCc2ccccc2)s1 (stereo not given)	0	1	53*	-9	3	8
CCN(CCN(C)C)Cc1ccc(F)c(F)c1	0	-1	60*	3	0	-5
O=C(CN(c1ccccc1)S(=O)(=O)c1ccccc1)N1CCN(c2ccccc2)CC1	0	1	10	3	·	·
COCCNCCOc1ccc(C)cc1Cl	0	1	34	-2	·	·
CCN(C(=O)c1ccco1)c1nc2c(s1)CCc1oc(C)cc1-2	0	-1	-2	3	·	·
C=CCN(CC=C)Cc1ccc(OCC(O)CN2CCC(C(=O)OC)CC2)cc1 (stereo not given)	0	1	-3	1	·	·
CCN1CCN(CCOCCOc2ccc(I)cc2)CC1	1	1	81*	9	5	15
O=C(NCCCN1CCOCC1)c1cc2cc(Br)ccc2oc1=O	2	0	60*	5	8	18
Cn1c(=O)n(Cc2ccccc2)c(=O)c2c1nc(NN)n2Cc1ccccc1	0	1	-2	-12	·	·
CN(C)CCS(=O)c1cc(-c2cn[nH]c2)ccc1NC(=O)[C@@H]1Cc2cc(F)ccc2CN1 (stereo not given in full)	1.9*!	0	75*!	1	68*	8	AlphaScreen DR=>6.5
Cc1c(CC(C)C)c(=O)oc2cc(OCC(=O)c3ccccc3)ccc12	0	0	0	-5	·	·
O=C1CCCC2=C1C(c1ccncc1)Nc1ccc(C(=O)c3ccccc3)cc1N2 (stereo not given)	0	0	-11	25	·	·
Cc1ccccc1OCC(=O)Nc1ccc(-c2nn3c(C)nnc3s2)cc1	0	1	-3	-1	·	·
COc1ccc2ccccc2c1CN1CCSCC1	0	0	54*	14	-6	-5
C=CCc1ccccc1OCCCNCCOC	0	3	59*	2	1	12
Cc1cc(C(C)(C)C)ccc1OCCCN1CCN(C)CC1	0	1	63*	-4	16	3
CCOc1ccc(C2CC(=O)c3c([nH]c(C(=O)OC)c3C)C2)cc1OC (stereo not given)	0	0	13	-12	·	·
Fc1cccc(CN2CCN(C3CCCC3)CC2)c1	0	0	52*	3	-17	-8
Cc1cnc(Nc2nc3ccccc3n2C)nc1Nc1ccccc1	0	-1	73*	-17	-6	14
O=C(NCC(c1cccs1)N1CCc2ccccc21)c1ccc(F)cc1 (stereo not given)	2	-1	5	1	·	·
Cc1ccc(/C=c2\sc3ncnn3c2=O)o1	0	0	61*	5	23	-5
CCn1c(C)nc2cc(CO)ccc21	0	1	10	-6	·	·
COc1ccccc1N1CCN(C2CCN(C(=O)c3cccc4ccccc34)CC2)CC1	0	0	75*	9	-1	4
COC(=O)COc1ccc(/C=C2/NC(=O)NC2=O)cc1OC	0	0	-20	-3	·	·
COC1(OC)N=C(N)C2(C#N)C(c3ccc(NC(C)=O)cc3)C12C#N (stereo not given)	0	0	51*	-1	-2	7
Cc1oc(C)c(C(=O)O)c1COc1ccccc1C(=O)O	0	-1	51*	2	14	-3
Cc1ccc(C2C(C#N)=C(N)N(N(C)C)C3=C2C(=O)CC(c2ccccc2)C3)cc1 (stereo not given)	0	2	7	3	·	·
Cc1ccccc1CN1CCN(C(=O)c2cccc(Cl)c2)CC1	1	1	63*	-6	7	12
